Screening results (PubChem BioAssay)
SARS PLP yeast – qHTS of Yeast-based Assay for SARS-CoV PLP; AID 485353, 2010; S. cerevisiae expressing SARS-CoV PLpro, growth rescue; Potency, µM (titrated, usually from 32.9 µM), inactives show top-dose activity, positive = growth rescue, actives largely listed as activators; actives 0.19% (n = 330,000); calls by dose curve; further: potency means the concentration at half of the fitted maximal effect; 0% is about no effect; nearly all actives have a fitted effect of over 55% in size
Pf growth 96h – Primary qHTS for delayed death inhibitors of the malarial parasite plastid, 96 hour incubation. actives 6.9% (n = 320,000). Potency, µM (titrated, usually from 28.7 µM), for inactives: at the top dose activity change, negative = inhibition, hits mostly inhibitors. AID 504834, 2011. P. falciparum luciferase reporter growth, 96 h; further: potency means the concentration at half of the fitted maximal effect; on the % scale 0 is the no-effect control and ±100 the full control effect
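Compounds incubated with erythrocytes infected by luciferase-expressing P. falciparum (2% hematocrit, 0.05% parasitemia final) for 96 hours, 37 C in 5% CO2. Growth inhibition scored as decreased luciferase luminescence.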
Pf growth 48h – Primary qHTS for delayed death inhibitors of the malarial parasite plastid, 48 hour incubation; P. falciparum luciferase growth in erythrocytes, 48 h; actives 5.9% (n = 310,000); Potency, µM (titrated, usually from 28.7 µM), without a hit: top-dose activity change, negative = inhibition, actives largely listed as inhibitors; further: potency means the concentration at half of the fitted maximal effect; on the % scale 0 is the no-effect control and ±100 the full control effect
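Parasite viability was followed by luminescence of a genomically integrated firefly luciferase. Cultures held 0.1% parasitemia at 2% hematocrit (final), incubated under 5% CO2 at 37 C.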
HCMV antiviral – qHTS Assay for inhibitors of the human cytomegalovirus (HCMV); activity change, negative = inhibition, % at 57.5 µM; HFF cells, HCMV-luciferase reporter, 72 h; stronger effect = lower value; actives 4.5% (n = 410,000); in the data active means activity change below about -60%; inconclusive means no clear call, values can overlap the other calls; inactive means above about -39%; further: on the % scale 0 is the no-effect control and ±100 the full control effect
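Two compound doses tested in HFFs infected with HCMV-luciferase, MOI 1 PFU/cell, 72 h at 37C. Lysate luminescence read with OneGlo; data normalized against buffer-only and 10uM Salinomycin inhibitor controls.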
Sm TGR block – qHTS Assay for the Inhibitors of Schistosoma Mansoni Peroxiredoxins; Schistosoma mansoni thioredoxin glutathione reductase (TGR), Q962Y6; actives 3% (n = 360,000); Potency, µM (titrated, usually from 114 µM), without a hit: at the highest dose activity change, negative = inhibition, hits mostly inhibitors; purified TGR, DTNB reduction, TNB absorbance 405 nm; AID 485364, 2010; further: potency means the concentration at half of the fitted maximal effect; on the % scale 0 is the no-effect control and ±100 the full control effect; nearly all actives have a fitted effect of over 60% in size
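TGR 20 nM + NADPH 100 uM (dispensed conc.), cpd preinc 15 min RT; start with NADPH (500 uM addition) then DTNB (15 mM addition). Kinetic TNB absorbance, 405 nm filter. Four-parameter Hill fit across titration.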
HCV inhibitor – qHTS Assay for Inhibitors of Hepatitis C Virus (HCV); AID 651820, 2012; Potency, µM (titrated, usually from 41.8 µM), inactives show top-dose activity change, negative = inhibition, usual class: inhibitors; actives 3.4% (n = 340,000); Huh7.5.1 HCVcc-Cre infection, luciferase reporter, 44 h; further: potency means the concentration at half of the fitted maximal effect; on the % scale 0 is the no-effect control and ±100 the full control effect
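A cell-based infection assay in which seeded cells (1,000 per well) receive test compound after 4 h, are inoculated with HCVcc-Cre at approximately 0.5 moi, and are incubated 44 h before luminescence detection.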
Active calls of the source: *; ? = inconclusive; . = not tested or not shown; + = active, no number; ! = not confirmed by another sample; [ ] = remark or other dose. This is a sample that favours compounds with a hit; in the whole collection about 15% have one here. Unless noted, the call rests on the fitted dose curve; in most records, active means well fitted curve in the direction sought with a large enough effect; inconclusive means small, poorly fitted or top-dose-only effect, or another doubt; inactive means no such curve, though single readings can be large; an effect the other way counts as inactive or inconclusive.

SMILES | SARS PLP yeast | Pf growth 96h | Pf growth 48h | HCMV antiviral | Sm TGR block | HCV inhibitor
CC(NC(=O)CNC(=O)c1ccccc1Br)c1cccs1 (stereo not drawn) | 1% | 4% | -29% | -2 | 7% | 6%
Cc1ccc(C)c(NC(=O)C2CCCC2)c1 | . | . | . | 1 | . | 16%
C[C@H]1CN([C@@H](C)CO)C(=O)c2cc(C3=CCCC3)cnc2O[C@@H]1CN(C)C(=O)c1ccncc1 | . | . | . | 5 | . | .
COC(=O)[C@@]12C[C@@H](CC(=O)N3CCSCC3)C(=O)N(Cc3ccco3)C1=CCC(C)(C)C2 | . | . | . | -35 | . | .
CC(C)C[C@H]1CN([C@@H](CC(C)C)CN2CCCC2CN2C(=S)NC[C@@H]2Cc2ccc(O)cc2)C(=S)N1CC1CCCCC1 (stereo partly drawn) | . | . | . | -107* | . | -9%
Cc1nc(N2CCCC2)c2nnn(Cc3ccccc3Cl)c2n1 | 5% | 34% | 20% | ? | 5% | -10%
COc1ccc(C(c2c(O)cc(C)n(Cc3ccco3)c2=O)N2CCN(c3ccccc3)CC2)cc1 (stereo not drawn) | . | . | . | 9 | 3.2µM* | .
CCN(CC)CCN1C(=O)C2C(C(=O)Nc3cc(C)cc(C)c3)C3C=CC2(O3)C1C(=O)NC1CCCCC1 (stereo not drawn) | 0% | 32% | -17% | -28 | -16% | -29%
COc1c2ccccc2c(OC)c2ccccc12 | -3% | 15µM* | 3% | -64* | 2% | 0%
Cc1ccc(OCC(=O)NCC2(N3CCOCC3)CCCCC2)cc1C | . | . | . | -60* | -3% | .
CCC(=O)NC(C)c1cc(Cl)c2cccnc2c1O (stereo not drawn) | -3% | ? | ? | -97* | -4% | .
COc1ccc(N2CCN(c3nccs3)CC2)cc1 | -1% | 90% | 74% | 89 | 4% | -3%
COc1cccc(CN(C)C(=O)c2ccc(NC(=O)CC3SC(N4CCCCC4)=NC3=O)cc2)c1OC (stereo not drawn) | . | . | . | 31 | . | 2%
CCOc1cc(C(Nc2cc(C)ccn2)c2ccc3cccnc3c2O)ccc1OC (stereo not drawn) | . | . | . | -97* | 0.28µM* | .
Cc1cccc(N2CCN(C(=O)CCCn3c(=O)[nH]c4ccsc4c3=O)CC2)c1C | . | . | . | 1 | 1% | .
O=C(O)CCc1ccc(-c2ccc(Cl)cc2)o1 | -37% | ? | . | -27 | 5µM* | 13%
COc1ccc(NC(=O)c2cc3c(-c4ccc(OC)c(OC)c4)nn(C)c3s2)cc1OC | -2% | -30% | . | -97* | -15% | ?
CCCn1cnnc1CNC(=O)C1CCC(=O)N(CCc2cccc(F)c2)C1 (stereo not drawn) | -3% | ? | 42% | 11 | 1% | -2%
COc1cc(OC)cc(-c2cc3nc(C)c(CCC(=O)NCc4ccc(Cl)cc4)c(C)n3n2)c1 | . | . | . | -61* | 0% | .
Cc1cc(C)cc(NC(=O)CN2C(=O)NC(Cc3c[nH]c4ccccc34)C2=O)c1 (stereo not drawn) | 4% | . | . | 0 | . | 9%
COC(=O)c1ccccc1NC(=O)/C=C/C(=O)O | ? | -22% | -2% | 15 | -14% | 1%
COC(=O)[C@]1(CC(C)C)N[C@H](c2ccc(-c3ccc(C(C)=O)cc3)cc2)[C@@H]2C(=O)N(C)C(=O)[C@@H]21 | -4% | . | . | -36 | . | 9%
COc1ccc(CCNC(=O)C2CCCN(c3ncccn3)C2)cc1 (stereo not drawn) | 0% | 2% | 21% | -69* | 6% | 2%
NNC(=O)COc1ccc(-c2nccc(-c3ccc(F)cc3)n2)cc1 | -2% | 12µM* | ? | -16 | -9% | -28%
CC1CCCCN1CCCNC(=O)c1cc(Sc2ccc(Cl)cc2)nc2ccccc12 (stereo not drawn) | . | . | . | -21 | -1% | .
SMILES | SARS PLP yeast | Pf growth 96h | Pf growth 48h | HCMV antiviral | Sm TGR block | HCV inhibitor
CCOC(=O)CC1C(=O)NCCN1C(=O)c1cc2c(=O)n3ccccc3nc2s1 (stereo not drawn) | 6% | 10µM* | . | . | -5% | .
COc1ccc(NS(=O)(=O)c2ccc(NC(=O)C3CC3)cc2)cc1 | -4% | ? | -5% | -10 | -18% | 10µM*
COc1ccccc1CNc1nc(NC(C)C)nc2ccsc12 | . | . | . | -15 | . | .
CCCCCCCCCCCCCCCC(=O)OC(CC(=O)O)C[N+](C)(C)C (stereo not drawn) | . | -12% | 1% | 43 | -3% | 8%
c1nnnn1C12CC3CC(CC(C3)C1)C2 | 3% | . | -5% | -64* | -3% | 10%
O=C(NCCSc1ccccc1)c1ccc(Br)cc1 | -24% | ? | 221% | 5 | -1% | -13%
C[C@H](CO)N1C[C@H](C)[C@@H](CN(C)S(=O)(=O)c2cn(C)cn2)Oc2cc(Br)ccc2S1(=O)=O | . | . | . | 3 | . | .
CCOC(=O)c1c(NC(=O)c2ccccc2)sc2c(O)c(CN(CC)CC)ccc12 | 0% | -4% | 1.9µM* | -2 | 1% | ?
COc1ccccc1S(=O)(=O)N(C)C[C@@H]1OCc2cnnn2CCCC(=O)N([C@@H](C)CO)C[C@H]1C | . | . | . | 16 | . | .
Cc1ccc(S(=O)(=O)c2nc(-c3ccccc3F)oc2N2CCCCC2)cc1 | . | . | . | -9 | 45µM* | .
NC(=O)CC(NC(=O)c1ccccc1)c1ccc(NC2CCCCCCC2)c([N+](=O)[O-])c1 (stereo not drawn) | -1% | -98% | 10% | -99* | 0% | -21%
Cc1ccc(Nc2ccc(S(=O)(=O)N3CCOCC3)cc2[N+](=O)[O-])cc1C | ? | ? | -16% | -2 | 0% | 18µM*
COc1ccc(CCNc2oc(/C=C/c3ccc(OC)c(OC)c3)nc2C#N)cc1 | . | . | . | 5 | 2% | .
C/C(=N\NC(=O)CCc1c[nH]c2ccccc12)c1cccc([N+](=O)[O-])c1 | 17% | 23% | 30% | 9 | 3% | ?
Cc1ccc(C(=O)CCC(=O)Nc2ccc(Cl)c(S(=O)(=O)Nc3cccc(Cl)c3)c2)cc1 | -9% | 31% | 5% | 0 | -7% | 14%
COc1ccc(CN(C)C(=O)c2cccc(NC(=O)CC3SC(N4CCCCC4)=NC3=O)c2)c(OC)c1 (stereo not drawn) | . | . | . | -77* | . | 8.9µM*
CCC(c1nnnn1Cc1ccco1)N1CCC(C(N)=O)CC1 (stereo not drawn) | -4% | 19% | 12% | 18 | 0% | 18%
COc1ccc2cc(CN(Cc3cccnc3)Cc3nnnn3Cc3ccccc3)c(=O)[nH]c2c1 | -5% | -36% | ? | 3 | 0% | 10%
